Here are results for nine compounds from PubChem BioAssay.

Experiment [1] is described as follows: inhibitors of E-selectin induction by TNFa, primary screen, imaging, HUVEC, immunofluorescence, MLSMR starter and 10KST1 sets (AID 487;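 active = visually confirmed hit in the image check and inhibition above 20%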;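 for inhibition: signal is fraction of cell area covered by stained E-selectin grains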;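 for nuclei count: 100% = median nuclei count of all wells on the same plate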). The conditions noted are these: HUVEC TNFalpha-induced E-selectin immunofluorescence imaging, at 2 µM; inhibition: stronger effect = higher value; nuclei count: measured here: cell number, toxicity.
Experiment [2] is described as follows: DUSP6 inhibitors restoring Erk phosphorylation by chemical complementation, primary imaging in DUSP6-transfected HeLa (AID 609;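 active = compounds giving at least 50% inhibition in the cell-based MKP-3 phosphatase rescue imaging test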;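 for inhibition: phospho-Erk level distribution per well compared with pooled transfected vehicle control wells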). The note with it: HeLa MKP-3 transfected, phospho-Erk imaging KS statistic, at 10 µM, cells stimulated with TPA for 15 min.
The target of experiment [3] is Dual specificity protein phosphatase 6 (Homo sapiens) (UniProt Q16828). The experiment is described as above. The note with it: HeLa MKP-3 transfected, phospho-Erk imaging KS statistic; at 10 µM; stronger effect = higher value; cells stimulated with TPA for 15 min.
The target in experiment [4] is Voltage-gated potassium channel subunit beta-2 (Rattus norvegicus) (UniProt P62483). Briefly: KvBeta enzyme negative modulators, primary screen, biochemical, NADPH fluorescence (AID 622;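 active = fluorescence slope higher than the sample average by over 3 SD, cut at about -0.22 in these data, passing the limit was not always enough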;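 note: slope of raw intensity against log time taken from 70 to 1610 s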). The note with it: recombinant KvBeta, 4-cyanobenzaldehyde reduction, at 10 µM, stronger effect = higher value.
For experiment [5] the target is unchanged. Briefly: KvBeta positive modulators, primary screen, biochemical, NADPH fluorescence (AID 623;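 active = NADPH fluorescence slope more negative than the mean of all samples by about 3 SD, 99.7% confidence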;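 note: fluorescence intensity change per second fitted from 20 to 320 s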). The note with it: Recombinant KvBeta, NADPH fluorescence decrease slope, 10 min; at 10 µM; stronger effect = lower value.
Experiment [6] addresses Muscarinic acetylcholine receptor M4 (Homo sapiens) (UniProt P08173). Put plainly: compounds altering M4/GIRK thallium flux, either direction, primary screen, M4 allosteric agonist project, cell-based, HEK293 M4/GIRK, BTC-AM (AID 625;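 active = fluorescence slope after compound addition differing from the mean of all tested samples at 99.7% confidence, mostly higher but some lower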;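 note: thallium influx through GIRK channels coupled to M4 in HEK293 cells with BTC-AM dye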). The conditions noted are these: at 10 µM, actives lie on both sides.
Experiment [7] is described as follows: inhibitors of larval lipid processing in zebrafish, primary screen, whole organism, PED6 fluorescence, gall bladder and intestine (AID 686;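 active = a full or partial loss of lipid-probe fluorescence in the fish gall bladder, intestine or both, judged by eye; inactive = no fluorescence loss, or compound toxic to the fish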;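 note: larvae 5 to 7 days old with five fish per well; signal comes from phospholipase A2 cleavage of quenched PED6 carried via bile; overnight exposure to compound and PED6 before scoring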). The note with it: Zebrafish larvae PED6 lipid processing, fluorescence scoring; screened at 20 µM (by protocol).
Experiment [8] in a line: inhibitors of Chlamydomonas gravitaxis, primary screen, whole organism, Chlamydomonas reinhardtii, WT vs cilia-less mutant, absorbance, 96-well (AID 463189).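 Note: 0% = wild type cc124 cells in DMSO and 100% = ciliumless bld1 mutant cells.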 The conditions noted are these: OD600 absorbance, 2 days, at 10 µM, stronger effect = higher value.
The nature of experiment [9]: inhibitors of Sendai virus-induced IRF3 signaling, primary screen, TLR/RLR signaling modifier project, cell-based, Sendai virus stimulus, luciferase, 10K MLSCN set (AID 602276;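 active = inhibition at or above 50% at 10 µM; inactive = inhibition below 50%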;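 note: firefly luciferase from ISG56 promoter only with Renilla not read in this screen; 0% = Sendai virus plus DMSO and 100% = medium plus DMSO without virus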). The conditions noted are these: HEK293 RL24 IRF3 luciferase reporter, at 10 µM, stronger effect = higher value. (In a reporter assay the amount or activity of a reporter protein is the signal.)
The nature of experiment [10]: inhibitors of poly I:C-induced TLR3 signaling, primary screen, cell-based, poly I:C stimulus, luciferase, 10K MLSCN set (AID 602277;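 active = inhibition of the reporter signal at or above 50%; inactive = inhibition below 50%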). The note with it: HEK293-TLR3 RL24 IRF3 luciferase reporter, at 10 µM, stronger effect = higher value.
The nature of experiment [11]: inhibitors of mutant huntingtin aggregation, primary screen, imaging, exon1htt(103Q)mCFP cells, high-content imaging (AID 483;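 active = visual image review flags a hit and inhibition of aggregation exceeds 20%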;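 note: compound exposure lasted 3 days before fixation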;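 for nuclei count: percent of the per-plate median nuclei count of sample wells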). The note with it: exon1htt(103Q)mCFP cell line, aggregate imaging, at 2 µM; inhibition of aggregation: stronger effect = higher value; nuclei count: measured here: cell count, toxicity.
Experiment [12] concerns the target Alpha-2C adrenergic receptor (Homo sapiens) (UniProt P18825). Briefly: modulators of alpha2C/GIRK thallium flux, primary screen, cell-based, HEK293 alpha2C/GIRK1/2 (AID 624;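 active = fluorescence slope after compound addition differing from the mean of all screened samples at 99.7% confidence, in either direction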;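 note: slope of fluorescence ratio to pre-addition baseline per second over 15 to 24 s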). The note with it: thallium flux BTC fluorescence, at 10 µM, actives lie on both sides.
Where [13] appears, read: measured here: cell density z-score.
[14] abbreviates: measured here: nuclear c-Myc green intensity z-score.
Setting [15] is: measured here: nuclear pErk red intensity z-score, stronger effect = higher value.

Each structure is given as a SMILES string. Values joined by “and” are separate entries in the source; they are usually repeats but may differ in a detail not shown here. Equal entries are not always repeated. Active and inactive are the calls of the source.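 Rule for the calls, unless noted: active = inhibition at or above 50% relative to wild type and mutant plate controls; inactive = inhibition below 50%.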

As usually defined, the inhibition is the drop in the measured response relative to a control, in per cent.

Sequence of Voltage-gated potassium channel subunit beta-2 (Rattus norvegicus) (P62483 whole entry, looked up): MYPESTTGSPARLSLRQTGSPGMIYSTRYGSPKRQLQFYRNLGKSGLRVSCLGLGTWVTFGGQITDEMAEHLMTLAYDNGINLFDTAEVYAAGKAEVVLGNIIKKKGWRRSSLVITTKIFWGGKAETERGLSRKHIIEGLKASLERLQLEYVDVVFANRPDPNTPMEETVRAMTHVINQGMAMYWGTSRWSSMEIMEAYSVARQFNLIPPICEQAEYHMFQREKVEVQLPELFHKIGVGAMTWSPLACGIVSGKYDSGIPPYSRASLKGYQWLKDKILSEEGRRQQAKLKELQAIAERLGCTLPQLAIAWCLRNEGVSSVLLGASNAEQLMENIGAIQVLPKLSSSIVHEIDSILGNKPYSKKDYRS
Sequence of Muscarinic acetylcholine receptor M4 (Homo sapiens) (P08173 whole entry, looked up): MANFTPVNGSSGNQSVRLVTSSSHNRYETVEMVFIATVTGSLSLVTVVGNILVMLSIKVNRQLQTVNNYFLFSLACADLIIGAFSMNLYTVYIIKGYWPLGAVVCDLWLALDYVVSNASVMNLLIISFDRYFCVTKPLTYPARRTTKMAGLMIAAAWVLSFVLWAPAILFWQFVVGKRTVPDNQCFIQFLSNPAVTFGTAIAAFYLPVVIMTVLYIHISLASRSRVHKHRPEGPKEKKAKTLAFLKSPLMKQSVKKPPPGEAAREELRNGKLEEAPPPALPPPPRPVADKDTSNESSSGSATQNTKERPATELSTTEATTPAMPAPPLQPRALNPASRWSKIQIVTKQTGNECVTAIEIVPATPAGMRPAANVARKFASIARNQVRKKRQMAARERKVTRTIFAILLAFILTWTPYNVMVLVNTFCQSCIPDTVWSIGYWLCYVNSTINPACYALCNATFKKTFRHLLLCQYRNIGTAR
Sequence of Dual specificity protein phosphatase 6 (Homo sapiens) (Q16828 whole entry, looked up): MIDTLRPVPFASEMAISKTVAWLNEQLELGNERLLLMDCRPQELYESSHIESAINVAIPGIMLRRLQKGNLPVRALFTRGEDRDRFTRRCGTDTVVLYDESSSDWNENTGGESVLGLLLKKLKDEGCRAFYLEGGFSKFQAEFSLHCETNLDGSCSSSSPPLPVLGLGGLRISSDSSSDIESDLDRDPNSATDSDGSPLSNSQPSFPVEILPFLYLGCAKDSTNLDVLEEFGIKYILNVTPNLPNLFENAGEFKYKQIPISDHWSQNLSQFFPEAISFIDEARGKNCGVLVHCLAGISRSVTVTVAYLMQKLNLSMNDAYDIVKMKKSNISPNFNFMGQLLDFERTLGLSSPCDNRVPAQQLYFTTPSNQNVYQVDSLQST
Sequence of Alpha-2C adrenergic receptor (Homo sapiens) (P18825 whole entry, looked up): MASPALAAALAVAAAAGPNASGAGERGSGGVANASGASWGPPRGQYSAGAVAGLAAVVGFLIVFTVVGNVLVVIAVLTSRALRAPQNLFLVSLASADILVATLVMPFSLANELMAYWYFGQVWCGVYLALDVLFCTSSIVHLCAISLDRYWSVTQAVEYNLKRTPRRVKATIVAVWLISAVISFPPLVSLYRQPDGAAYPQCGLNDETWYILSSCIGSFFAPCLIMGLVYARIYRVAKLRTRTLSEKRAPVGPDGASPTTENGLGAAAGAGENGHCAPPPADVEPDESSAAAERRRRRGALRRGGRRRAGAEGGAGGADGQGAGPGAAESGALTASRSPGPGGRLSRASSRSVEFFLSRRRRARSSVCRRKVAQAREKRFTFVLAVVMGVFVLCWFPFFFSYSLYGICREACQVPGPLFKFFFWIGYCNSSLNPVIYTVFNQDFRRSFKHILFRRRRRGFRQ

As for `CN1CCN(C2=Nc3cc(Cl)ccc3Nc3ccccc32)CC1`, the inhibition was -176% (inactive) in experiment [1]; -0.493% (inactive) in experiment [3]; -2.62% (inactive) and 13.2% (inactive) in experiment [8]; 2.76% (inactive) in experiment [9]; 60.3% (active) in [10]. In experiment [1], the nuclei count turned out to be 132%. Also, the z-score was -0.235 in experiment [2] (setting [13]), 0.0948 in experiment [2] (setting [14]) and 0.322 in experiment [2] (setting [15]). For the same compound, the values for the fluorescence slope in [4] and in [6] were -0.457 (inactive) and 0.00391 (inactive), respectively. The NADPH fluorescence slope in experiment [5] was -6.9e-05 (inactive). Besides, the result in [7] was inactive.

On to `O=C(CCCN1CCC(O)(c2ccc(Cl)cc2)CC1)c1ccc(F)cc1`, for which the inhibition was -112% (inactive) in experiment [1]; 10.2% (inactive) in experiment [3]; -2.31% (inactive) and 3.84% (inactive) in [8]; -13% (inactive) in [9]; -5.69% (inactive) in [10]. The compound also displayed a nuclei count in experiment [1] of 130%. Moreover, the z-score in [2] (setting [13]) is 1.12; in [2] (setting [14]) it was -0.669; in experiment [2] (setting [15]) it was -0.889. Also, the values for the fluorescence slope in experiment [4] and in [6] were -0.485 (inactive) and 0.00387 (inactive), respectively. In addition, the NADPH fluorescence slope in experiment [5] was -4.2e-05 (inactive).

In the case of `NC(N)=Nc1nc(CSCC/C(N)=N/S(N)(=O)=O)cs1`, the inhibition of aggregation in experiment [11] was 0.8% (inactive). For the same compound, the results for the nuclei count in experiment [11] and in experiment [1] were 101% and 116%, respectively. Further, the inhibition was -48.3% (inactive) in experiment [1]; 16.8% (inactive) in experiment [3]; 2.23% (inactive) and -8.71% (inactive) in experiment [8]; 13.5% (inactive) in experiment [9]; 42.5% (inactive) in experiment [10]. Besides, the z-score in experiment [2] (setting [13]) is -1.28; in experiment [2] (setting [14]) it was 1.78; in [2] (setting [15]) it was -1.37. The slope in [12] was 0.00523 (inactive). Moreover, in [7], the compound was classed as inactive.

As for `COc1cccc(C(=O)NCC(=O)n2nc(C)cc2C)c1`, the inhibition in experiment [1] is -70.4% (inactive); in experiment [3] it was 15.1% (inactive); in [8], 36% (inactive). The same compound showed a nuclei count in [1] of 88.5%. In addition, the z-score in experiment [2] (setting [13]) is 0.974; in [2] (setting [14]), 0.517; in [2] (setting [15]), -1.04. Besides, the fluorescence slope in experiment [4] was -0.462 (inactive); in [6], 0.00505 (inactive). Further, in experiment [5], the NADPH fluorescence slope was -4.4e-05 (inactive). The outcome in experiment [7] was inactive.

Turning to `CC1(C)CC(=O)C=C(NCCO)C1`, the inhibition was -18.5% (inactive) in experiment [1], 20.8% (inactive) in experiment [3] and 40.3% (inactive) in experiment [8]. In addition, the nuclei count in experiment [1] amounted to 146%. In addition, the z-score is 1.01 in [2] (setting [13]), -0.173 in [2] (setting [14]) and -0.675 in experiment [2] (setting [15]). Also, the fluorescence slope was -0.395 (inactive) in experiment [4] and 0.00557 (inactive) in experiment [6]. Further, in experiment [5], the NADPH fluorescence slope is -5.8e-05 (inactive). In addition, the result in experiment [7] was inactive.

For the compound `COc1ccc(C(=O)N2CCCC(c3ccccc3)C2)cc1` (stereo unspecified), the inhibition in [1] was -91.1% (inactive); in experiment [3] it was -7.79% (inactive); in experiment [8] it was 8.1% (inactive). In experiment [1], this compound displayed a nuclei count of 167%. Also, the z-score in experiment [2] (setting [13]) is -0.133; in [2] (setting [14]) it was 0.389; in [2] (setting [15]), 0.742. The fluorescence slope is -0.406 (inactive) in experiment [4] and 0.00466 (inactive) in [6]. The NADPH fluorescence slope in experiment [5] was -4.3e-05 (inactive). Also, the outcome in [7] was inactive.

Turning to `CC1=NS(=O)(=O)c2cc(Cl)ccc2N1`, the inhibition in experiment [1] is -68% (inactive); in experiment [3], 19.2% (inactive); in experiment [8], -5.98% (inactive) and 10.3% (inactive); in experiment [9], 15.7% (inactive); in experiment [10], 41.7% (inactive). The nuclei count in experiment [1] came out at 105%. Further, the z-score is 0.557 in experiment [2] (setting [13]), 0.773 in experiment [2] (setting [14]) and -0.365 in [2] (setting [15]). Besides, the fluorescence slope in experiment [4] was -0.43 (inactive). Moreover, the NADPH fluorescence slope in [5] is -5.9e-05 (inactive). For the same compound, the slope in [12] is 0.00504 (inactive). In addition, the call in experiment [7] was inactive.

As to `Cc1ccc(N2CN=c3s/c(=C\c4cccnc4)c(=O)n3C2)cc1`, the inhibition in experiment [1] is -18.9% (inactive); in experiment [3] it was 1.75% (inactive); in experiment [8] it was 36.5% (inactive). Also, in experiment [1], the nuclei count turned out to be 87.4%. Besides, the z-score in experiment [2] (setting [13]) was -0.873; in experiment [2] (setting [14]) it was 0.442; in experiment [2] (setting [15]), 0.633. Also, the fluorescence slope is -0.483 (inactive) in [4] and 0.00552 (inactive) in experiment [6]. In experiment [5], the NADPH fluorescence slope is -4.2e-05 (inactive). In addition, the compound was classed as inactive in experiment [7].

For the compound `Cc1nc2sc(C)c(C)c2c(=O)o1`, the inhibition was -24.2% (inactive) in [1], -5.89% (inactive) in experiment [3] and 6.15% (inactive) in experiment [8]. The nuclei count in experiment [1] is 180%. In addition, the z-score in experiment [2] (setting [13]) was -0.563; in [2] (setting [14]), -1.75; in experiment [2] (setting [15]) it was 1.05. Also, the figures for the fluorescence slope in experiment [4] and in experiment [6] were -0.39 (inactive) and 0.0058 (inactive), respectively. For the same compound, the NADPH fluorescence slope in experiment [5] is -4.5e-05 (inactive). Moreover, the result in experiment [7] was inactive.
